Experimental data published in PubChem BioAssay (NCATS).
Results filed as inconclusive are left out. Calls of active or inactive are those of the source. The call rests on the fitted dose curve; in most records, active means well fitted curve in the direction sought with a large enough effect; inconclusive means small, poorly fitted or top-dose-only effect, or another doubt; inactive means no such curve, though single readings can be large; an effect the other way counts as inactive or inconclusive.

Columns and labels:
[1] = tested on: CRL-7250; test: Cytotoxic Profiling of Annotated Libraries Using Quantitative High-Throughput Screening (AID 1296008); conditions: Five cell lines viability, CellTiter-Glo ATP luminescence, 48-72 h; max response: active compounds read low; further: nearly all actives have a fitted effect of over 60% in size; on max response: on the % scale 0 is the no-effect control and ±100 the full control effect
Method in brief: (§1)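 Cytotoxicity was measured as CellTiter-Glo ATP luminescence, read after 10 min at room temperature. Compound treatment of the cells lasted 48 or 72 hr at 37 degrees Celsius in a qHTS format.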

[2] = tested on: HEK293; test: as above; conditions: Five cell lines viability, CellTiter-Glo ATP luminescence, 48-72 h; max response: active compounds read low
Method in brief: as §1

[3] = tested on: HaCat; test: as above; conditions: Five cell lines viability, CellTiter-Glo ATP luminescence, 48-72 h; max response: active compounds read low
Method in brief: as §1

[4] = tested on: KB-3-1; test: as above; conditions: Five cell lines viability, CellTiter-Glo ATP luminescence, 48-72 h; max response: active compounds read low
Method in brief: as §1

[5] = tested on: NIH3T3; test: as above; conditions: Five cell lines viability, CellTiter-Glo ATP luminescence, 48-72 h; max response: active compounds read low
Method in brief: as §1

[6] = tested on: HACAT; test: qHTS assay to identify novel small-molecules to repurpose for Merkel cell carcinoma treatment (AID 1296009); conditions: MCC and control cell lines, CellTiter-Glo viability, 72 h; at 44.8 µM (top of the series) unless noted; further: nearly all actives have a fitted effect of over 60% in size
Method in brief: (§2)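 Cell viability measured by CellTiter-Glo following 72 hr compound treatment at 37 degree celsius, with NPC and MIPE libraries tested in 8- and 11-point concentration series.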

[7] = tested on: HEK293T; test: as above; conditions: MCC and control cell lines, CellTiter-Glo viability, 72 h; series mostly up to 44.8 µM
Method in brief: as §2

[8] = tested on: C33A; test: Primary qHTS to identify gynecologic anti-cancer compounds using libraries of approved drugs and bioactive compounds (AID 1345084); conditions: Gynecologic cancer cell panel viability, ATPlite luminescence, 48 h; series mostly up to 57.5 µM; further: on the % scale 0 is the no-effect control and ±100 the full control effect; nearly all actives have a fitted effect of over 55% in size
Method in brief: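 Five-concentration response, 48 h; readout is ATP-driven luciferase luminescence.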

CC(C)CC(=O)OC[C@H]1O[C@@](COC(=O)CC(C)C)(O[C@H]2O[C@H](CO)[C@@H](O)[C@H](O)[C@H]2O)[C@@H](OC(=O)CC(C)C)[C@@H]1OC(=O)CC(C)C
inactive: max response [1] -0.942% | outcome [2] | outcome [3] | max response [4] 9.19% | outcome [5] | outcome [6] inactive [at 17.4 µM] | Potency [7] | Potency [8]

C=C1CC2(C(=O)O)CC1CCC2C1(C)CCCC2(C)C(=O)OC(O)C21 (centres undefined)
inactive: max response [1] -12.2% | outcome [2] | outcome [3] | outcome [4] | max response [5] 0.0241% | outcome [6] | Potency [7] | Potency [8]

CC(=O)O[C@@H]1C[C@@]23C[C@@]24CC[C@H](OC2OC[C@@H](O)[C@H](O)[C@H]2O)C(C)(C)[C@@H]4CC[C@H]3[C@]2(C)CC3OC4(C[C@@H](C)C3[C@@]12C)OCC1(C)OC14 (some centres undefined)
inactive: max response [1] -1.36% | outcome [2] | outcome [3] | max response [4] -4.87% | max response [5] 3.69% | outcome [6] inactive [at 17.4 µM] | Potency [7] | Potency [8]

C/C=C/C=C/C(CC(=O)O)Nc1ccc(C=O)cc1 (centres undefined)
inactive: outcome [1] | outcome [2] | outcome [3] | max response [4] 5.57% | max response [5] 3.97% | outcome [6] | Potency [7] | Potency [8]

CC1=C(C)C(=O)OC(C(C)C2C(O)CC3C4C5OC5C5(O)CC(OC6OC(CO)C(O)C(O)C6O)CC(O)C5(C)C4CCC32C)C1 (centres undefined)
inactive: outcome [1] | outcome [2] | outcome [3] | max response [4] 0.502% | max response [5] -0.676% | outcome [6] inactive [at 17.4 µM] | Potency [7] | Potency [8]

COc1ccc(C2=CC(=O)OC2Cc2ccc(O)cc2)c(O)c1 (centres undefined)
inactive: outcome [1] | outcome [2] | outcome [3] | max response [4] 6.42% | max response [5] 1.17% | outcome [6] | Potency [7] | Potency [8]

O=C(CCCCc1ccc2ccccc2c1)C(F)(F)F
inactive: max response [1] 3.49% | outcome [2] | outcome [3] | max response [4] 2.37% | outcome [5] | outcome [6] inactive [at 92 µM] | Potency [7] | Potency [8]

CCC(CC)n1ccc2c(C(=O)NCc3c(C)cc(C)[nH]c3=O)cc(C#N)cc21
inactive: max response [1] -1.01% | outcome [2] | outcome [3] | max response [4] 2.42% | max response [5] -0.643% | outcome [6] | Potency [7] | Potency [8]

C=C1CC2[C@]3(C)C(=C(O)C(=O)[C@@]2(C)[C@]2(C(=O)OC)C(=O)C(C)OC(=O)[C@@]12C)C(C)(C)C(=O)CC3O (some centres undefined)
inactive: max response [1] -4.87% | outcome [2] | outcome [3] | outcome [4] | max response [5] 0.571% | outcome [6] inactive [at 17.4 µM] | Potency [7] | Potency [8]

O=C1CC(c2ccc([N+](=O)[O-])cc2)=NN1c1ccccc1
inactive: outcome [1] | outcome [2] | outcome [3] | max response [4] 3.45% | max response [5] 2.7% | outcome [6] | Potency [7] | Potency [8]

C=CC1(C)C=C2C(O)CC3C(C)(C(=O)O)CCCC3(C)C2CC1 (centres undefined)
inactive: outcome [1] | outcome [2] | outcome [3] | max response [4] 7.58% | max response [5] -5.1% | outcome [6] | Potency [7] | Potency [8]

CC1CCC2(C)C(CC(O)C(O)C23CO3)C1(C)CCC1=CC(=O)OC1O (centres undefined)
inactive: max response [1] -22% | outcome [2] | outcome [3] inactive; activator | max response [4] 4.04% | max response [5] 3.09% | outcome [6] inactive; activator | Potency [7] | Potency [8]

O=c1ccn(C2OC(CO)C(O)C2O)c(=O)[nH]1 (centres undefined)
inactive: outcome [1] | outcome [2] | outcome [3] | outcome [4] | max response [5] 1.59% | outcome [6] | Potency [7] | Potency [8]

C=C1CC/C=C(/CO)C(=O)C[C@@H]2[C@@H]1CC2(C)C
inactive: outcome [1] | outcome [2] | outcome [3] | max response [4] 2.82% | max response [5] 0.52% | outcome [6] | Potency [7] | Potency [8]

C=C(C(=O)O)C1CCC(C)C2CCC(=O)OC2(C)C1 (centres undefined)
inactive: max response [1] 4.24% | outcome [2] | outcome [3] | max response [4] 6.53% | max response [5] 0.163% | outcome [6] | Potency [7] | Potency [8]

COc1cc([C@H]2OC[C@]3(OC(C)=O)[C@@H](c4ccc(O[C@@H]5O[C@H](CO)[C@@H](O)[C@H](O)[C@H]5O)c(OC)c4)OC[C@H]23)ccc1O
inactive: outcome [1] | outcome [2] | outcome [3] | outcome [4] | max response [5] 4.83% | outcome [6] inactive [at 17.4 µM] | Potency [7] | Potency [8]

CCCCNC(=O)[C@@H]1Cc2ccccc2N1C(=O)[C@@H](N)CC
inactive: max response [1] -0.785% | outcome [2] | outcome [3] | max response [4] 6.18% | max response [5] 3.92% | outcome [6] | Potency [7] | Potency [8]

CC(=O)c1c(O)cc2cccc3c2c1CC(C)(O)O3 (centres undefined)
inactive: outcome [1] | outcome [2] | outcome [3] | max response [4] 4.55% | max response [5] -0.44% | outcome [6] | Potency [7] | Potency [8]

C=CC(C)(O)CC/C=C(\C)C(=O)OC1CC2(C(=O)O)CCC3(C)C(=CCC4C5(C)CCC(OC6OC(COC7OCC(O)C(O)C7O)C(O)C(OC7OCC(O)C(O)C7O)C6OC6OC(CO)C(O)C(O)C6OC6OCC(O)C(O)C6O)C(C)(C)C5CCC43C)C2CC1(C)C (centres undefined)
inactive: max response [1] 0.69% | outcome [2] | outcome [3] | outcome [4] | max response [5] 1.8% | outcome [6] inactive [at 9.27 µM] | outcome [7] inactive [at 9.27 µM] | activity change, negative = cytotoxicity [8] 0.0336% [at 6.55 µM]

C=C1CC23CC1(O)CCC2C1=CC2OC(=O)C(C)(C2O)C1C3C(=O)O (centres undefined)
inactive: max response [1] -8.2% | outcome [2] | outcome [3] | outcome [4] | max response [5] -19.3% | outcome [6] | Potency [7] | Potency [8]

CC(C)c1ccc(CC(=O)N2CCC[C@@H](c3cccc(OC(C)(C)C(=O)O)c3)C2)cc1
inactive: max response [1] -8.91% | outcome [2] | outcome [3] | outcome [4] | max response [5] -2.06% | outcome [6] | Potency [7] | Potency [8]

CC1=C2[C@@H]([C@H](C)CC[C@H]2/C=C(\C)C(=O)O)[C@H](O)C1
inactive: max response [1] 0.252% | outcome [2] | outcome [3] | max response [4] 3.15% | max response [5] 3.16% | outcome [6] | Potency [7] | Potency [8]

CC1=C2C(=O)C=C(CO)[C@@H]2[C@H]2OC(=O)[C@H](C)[C@@H]2[C@@H](O)C1
inactive: outcome [1] | outcome [2] | outcome [3] | max response [4] 1.39% | max response [5] -3.32% | outcome [6] | Potency [7] | Potency [8]

C(#Cc1cccc(CN2CCOCC2)c1)CCN1CCCCC1
inactive: max response [1] -3.48% | outcome [2] | outcome [3] | max response [4] 2.31% | max response [5] 1.81% | outcome [6] | Potency [7] | Potency [8]

CC(C)CC(=O)n1cc(C(N)=O)c(=O)cc1C(O)c1ccccc1 (centres undefined)
inactive: outcome [1] | outcome [2] | outcome [3] | outcome [4] | max response [5] 0.668% | outcome [6] | Potency [7] | Potency [8]

C[C@]12CCC[C@](C)(C(=O)O)C1CCC13C=C(CO)C(CCC12)C3 (some centres undefined)
inactive: max response [1] -11% | outcome [2] | outcome [3] | max response [4] 2.91% | outcome [5] | outcome [6] | Potency [7] | Potency [8]

CC1(C)CC2C3=CCC4C5(C)CCC(OC6OC(C(=O)O)C(O)C(O)C6OC6OC(CO)C(O)C(O)C6OC6OC(CO)C(O)C(O)C6O)C(C)(CO)C5CCC4(C)C3(C)CCC2(C)C(OC2OCC(O)C(OC3OC(CO)C(O)C(O)C3O)C2O)C1O (centres undefined)
inactive: max response [1] 2.95% | outcome [2] | outcome [3] | max response [4] 5.61% | max response [5] -17.3% | outcome [6] inactive [at 9.27 µM] | outcome [7] inactive [at 9.27 µM] | activity change, negative = cytotoxicity [8] 8.44% [at 6.55 µM]

C[C@H](NCc1ccc(OCc2ccccc2F)cc1)C(N)=O
inactive: outcome [1] | outcome [2] | outcome [3] | max response [4] -7.57% | max response [5] 1.69% | outcome [6] | Potency [7] | Potency [8]

CC(=O)O[C@@H]1[C@H]2[C@@H](OC(=O)c3ccccc3)[C@@H](C)C[C@]2(O)[C@H](OC(C)=O)[C@@]2(C)[C@@H]3CC(C)(C)C(=O)[C@]3(OC(C)=O)C[C@@]12C
inactive: outcome [1] | outcome [2] | outcome [3] | outcome [4] | max response [5] 4.53% | outcome [6] inactive [at 17.4 µM] | Potency [7] | Potency [8]

O=C(O)C[C@@H](NC(=O)c1cc(-c2ccc(-c3ccncc3)cc2)cs1)c1ccccc1
inactive: max response [1] 1.97% | outcome [2] | outcome [3] | max response [4] 4.03% | max response [5] 1.34% | outcome [6] | Potency [7] | Potency [8]

CC[C@H]1OC(=O)[C@H](C)[C@@H](OC2C[C@@](C)(OC)[C@@H](O)[C@H](C)O2)[C@H](C)[C@@H](OC2O[C@H](C)C[C@H](NC)[C@H]2O)[C@](C)(O)C[C@@H](C)CN(C)[C@H](C)[C@@H](O)[C@]1(C)O (some centres undefined)
inactive: outcome [1] | outcome [2] | outcome [3] | max response [4] -2.3% | max response [5] -0.0862% | outcome [6] | Potency [7] | Potency [8]

Cc1nnc(C(C)C)n1C1CC2CCC(C1)N2CC[C@H](NC(=O)C1CCC(F)(F)CC1)c1ccccc1 (some centres undefined)
inactive: outcome [1] | outcome [2] | outcome [3] | max response [4] -4.91% | outcome [5] | outcome [6] | Potency [7] | Potency [8]

Cc1cc(O)cc(Oc2cc(C)c(C(=O)O)c(O)c2)c1
inactive: max response [1] -27.9% | outcome [2] | outcome [3] | outcome [4] | max response [5] 4.83% | outcome [6] | Potency [7] | Potency [8]
